Assay outcomes deposited in PubChem BioAssay by National Center for Advancing Translational Sciences (NCATS).
Shown are actives, neighbours in structure and some others; about 11% of the full set was active somewhere.
L3MBTL1 block: L3MBTL1 (human) inhibition; Potency, µM (series often up to 57.1 µM), for inactives: at the highest dose activity, negative = inhibition, actives largely listed as inhibitors; hit rate 0.66% among 230,000; Q9Y468; AlphaScreen L3MBTL1–H3K9me1 peptide binding; further: on the % scale 0 is the no-effect control and ±100 the full control effect; nearly all actives have a fitted effect of over 60% in size
Target sequence (Q9Y468 whole entry, looked up): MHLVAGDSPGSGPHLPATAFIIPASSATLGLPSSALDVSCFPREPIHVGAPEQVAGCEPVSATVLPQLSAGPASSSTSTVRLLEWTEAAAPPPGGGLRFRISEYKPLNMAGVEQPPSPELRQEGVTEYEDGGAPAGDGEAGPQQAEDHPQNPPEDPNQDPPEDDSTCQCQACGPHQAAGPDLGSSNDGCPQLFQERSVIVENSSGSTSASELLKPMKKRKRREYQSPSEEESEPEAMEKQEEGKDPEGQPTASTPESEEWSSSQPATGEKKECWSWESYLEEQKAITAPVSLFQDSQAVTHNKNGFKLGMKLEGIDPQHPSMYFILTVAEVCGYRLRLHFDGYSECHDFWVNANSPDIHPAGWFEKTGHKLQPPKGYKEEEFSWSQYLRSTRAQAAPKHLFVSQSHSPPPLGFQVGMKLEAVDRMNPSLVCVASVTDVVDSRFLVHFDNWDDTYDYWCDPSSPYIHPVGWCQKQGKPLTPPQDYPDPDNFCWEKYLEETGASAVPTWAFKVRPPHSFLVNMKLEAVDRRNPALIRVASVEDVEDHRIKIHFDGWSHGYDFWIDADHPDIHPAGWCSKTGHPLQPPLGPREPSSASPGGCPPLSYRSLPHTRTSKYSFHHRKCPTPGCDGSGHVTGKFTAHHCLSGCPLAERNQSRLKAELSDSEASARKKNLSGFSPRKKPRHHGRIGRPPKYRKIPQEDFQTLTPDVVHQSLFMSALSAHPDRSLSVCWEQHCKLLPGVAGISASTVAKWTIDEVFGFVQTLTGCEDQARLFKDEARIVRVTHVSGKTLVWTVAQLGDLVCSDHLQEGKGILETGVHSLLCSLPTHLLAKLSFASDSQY
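AlphaScreen proximity signal between nickel-chelate acceptor and streptavidin donor beads (final 10 ug/mL) reports binding of 50 nM L3MBTL1 to 75 nM biotin-H3 K9me1 peptide; complex incubated with compounds 30 min at room temperature; cefsulodin titration as control.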
HP1b binding inh: inhibitors of HP1-beta chromodomain binding to methylated histone tails. hit rate 0.56% among 390,000. AID 540317. AlphaScreen HP1-beta / biotin-H3K9me3 peptide binding. Potency, µM (series often up to 114 µM), without a hit: at the top dose activity change, negative = inhibition, actives largely listed as inhibitors; further: nearly all actives have a fitted effect of over 70% in size
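AlphaScreen: HP1-beta (50 nM) preformed 30 min with biotin-H3(1-18)K9me3 peptide (50 nM) in PBS pH 7.4, 0.01% Tween-20. Compound added for 30 min at RT, then streptavidin donor/nickel chelate acceptor beads (10 ug/mL) for 30 min.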
G9a block: inhibitors of human histone lysine methyltransferase G9a | Potency, µM (doses to about 102 µM), without a hit: top-dose activity, negative = inhibition, actives largely listed as inhibitors | G9a H3K9 monomethylation, AlphaScreen, 2 h | Q96KQ7 | hit rate 8.8% among 350,000 | AID 504332; further: on the % scale 0 is the no-effect control and ±100 the full control effect; nearly all actives have a fitted effect of over 75% in size
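Quantitative HTS format: methyltransferase activity on a biotin-tagged H3K9 peptide is measured by AlphaScreen, using a rabbit anti-monomethyl-H3K9 antibody with streptavidin donor and anti-IgG acceptor beads. Final levels are 20 nM enzyme, 500 nM peptide, 20 uM SAM; 2 h RT.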
JMJD2A Tudor: JMJD2A Tudor domain (human) inhibition; O75164; AlphaScreen JMJD2A-Tudor / H3K4me3 peptide binding; Potency, µM (highest dose often 114 µM), without a hit: top-dose activity change, negative = inhibition, most hits filed as inhibitors; hit rate 4.4% among 390,000; AID 504339; further: on the % scale 0 is the no-effect control and ±100 the full control effect; nearly all actives have a fitted effect of over 50% in size
BAZ2B block: blocks human BAZ2B; Q9UIF8; AlphaScreen BAZ2B-H3K14Ac peptide displacement; Potency, µM (top dose mostly 114 µM), for the others: at the highest dose activity change, negative = inhibition, most hits filed as inhibitors; hit rate 4.4% among 360,000; AID 504333; further: on the % scale 0 is the no-effect control and ±100 the full control effect; nearly all actives have a fitted effect of over 60% in size
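Compounds, titrated to a top concentration of 110 uM, were incubated 30 min at room temperature with preformed BAZ2B/acetyl-K14 H3 peptide complex (50 nM each). Proximity signal was measured by AlphaScreen after 20 min with beads.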
Active calls of the source: *; u = inconclusive; x = no result shown; ! = not confirmed by another sample; [ ] = dose if it differs, or a comment. The call rests on the fitted dose curve; in most records, active means well fitted inhibition curve with a large enough effect; inconclusive means small, poorly fitted or top-dose-only effect; inactive means no such curve, though single readings can be large or run the other way. Potency means the concentration at half of the fitted maximal effect.

SMILES | L3MBTL1 block | HP1b binding inh | G9a block | JMJD2A Tudor | BAZ2B block
CCOC(=O)c1cc(-c2ccc(C)cc2)n(CCC(=O)Nc2nc3c(C)cccc3s2)c1C | x | 3% | u | u | u
CN1CCN(NS(=O)(=O)c2ccc(Cl)cc2)CC1 | x | 15% | 1.1µM* | -11% | 1%
CSc1nnc(-c2sc3cc(C(F)(F)F)cnc3c2-c2ccccn2)n1C | x | 35% | 3%[59 µM] | -17%[57.1 µM] | 11%
Cc1cc(Br)ccc1NC(=O)CN1CCN(c2ccccn2)CC1 | x | 50% | 29%[2.33 µM] | -13% | 0%
Cc1ccc(CNC(=O)C2CCCN(c3nc4ccccc4n4cccc34)C2)cc1 (centres undefined) | x | 27% | -11%[59 µM] | -2% | -18%
Cc1ccc2nc(CSc3nnc(-c4ccco4)o3)cc(=O)n2c1 | -19% | 26% | u | -31% | 56µM*
CC(C)c1c(O)ccc2c1CC[C@H]1C(C)(C)CCC[C@]21C | x | -11% | x | u | x
CC(C)(C)Nc1c2ccccc2nc2ccccc12 | x | 43% | 4%[2.33 µM] | 3% | 10%
COc1cnc(-c2ccccn2)nc1Oc1cccc(Cl)c1 | -18% | 32% | -3%[12.7 µM] | -24% | 45µM*
COc1ccccc1NC(=O)C1=C(C)Nc2c(C(=O)Nc3cccc(C)c3)cnn2C1c1ccccc1Cl (centres undefined) | x | -9% | -16%[59 µM] | -31% | 0%[57.1 µM]
Cc1ccc2oc(C(=O)N(Cc3cccc(F)c3)C3CCS(=O)(=O)C3)c(C)c2c1 (centres undefined) | x | 13% | -3%[59 µM] | -31% | -19%
Clc1ccccc1N=Nc1ccccn1 | x | -21% | x | u | x
O=C(C1CCC(Cn2c(=O)c3sccc3n(Cc3cccc(F)c3)c2=O)CC1)N1CCCCC1 (centres undefined) | x | 22% | 10%[59 µM] | -32% | -19%
N#Cc1cc2ccccc2nc1SCC(=O)NC1CC1 | x | 36% | 50µM* | -2% | -19%
Cc1ccc(-n2c(-c3cc(C)n(C)n3)n[nH]c2=S)cc1 | 10% | 14% | 7.9µM* | 7.1µM* | -26%
CCc1ccc(NC(=O)C(=O)NCC(c2cccnc2)N2CCN(C)CC2)cc1 (centres undefined) | x | 17% | 16µM* | 56µM* | 45µM*
Cc1ccc(/C=N/NC(=O)Nc2ccccc2)o1 | -8% | 23% | 11%[59 µM] | -15%[57.1 µM] | u
Cc1ccc([N+](=O)[O-])c2cccnc12 | -1% | 7% | x | -17% | -13%
Cc1ccc(Nc2nnc(SCC(=O)Nc3ccc(S(=O)(=O)N4CCOCC4)cc3)s2)cc1 | x | 39% | u | -10% | 5%
CCc1ccc(-c2nc(CN3CCCC(C(=O)N4CCN(c5cc(Cl)ccc5C)CC4)C3)c(C)o2)cc1 (centres undefined) | x | -20% | 8.9µM* | u | 10µM*
Cc1nc(C(Cl)(Cl)Cl)nc2[nH]ccc(=O)c12 | -5% | -10% | -8% | 11µM* | -30%
CC(C)c1ccc(/C=N/Nc2ccc(C(=O)O)cc2)cc1 | -11% | 25% | 10µM* | -25% | u
O=C(CNc1ccc(Cl)cc1)NNC(=S)NCc1ccccc1 | -6% | 6% | 50µM* | u | -35%
COc1ccc(CNC(=O)CN2CCC(NC(=O)c3cccc(OC)c3)CC2)cc1 | x | -33%[57 µM] | x | 1µM* | x
CCc1ccc2[nH]c(=O)c(CN(CCCN3CCOCC3)C(=O)Nc3ccc(Cl)cc3)cc2c1 | -3% | 3% | -30% | -30% | -22%
SMILES | L3MBTL1 block | HP1b binding inh | G9a block | JMJD2A Tudor | BAZ2B block
CN(C)c1ccc(N2CC(C)(C)C2=O)cc1 | 11% | -18% | 10µM* | -27% | -22%
COc1ccc(C2/C(=C(\O)c3cc(C)ccc3C)C(=O)C(=O)N2CCN(C)C)cc1OC (centres undefined) | -1% | 29% | -39%[12.7 µM] | 7% | -23%
C#CCOCCOCCOCCNc1nc(N2CCN(C(=O)C([C@@H](C)O)n3cc([C@@H](N)CCCCN)nn3)CC2)nc(N2CCN(C(=O)C([C@@H](C)O)n3cc([C@@H](N)CCCCN)nn3)CC2)n1 (some centres undefined) | 3% | 27% | x | 50µM* | x
Cc1nnc(N2CCC(C(=O)N3CCCCC3)CC2)c2nn(-c3ccccc3)c(C)c12 | x | 34% | -10%[59 µM] | -21% | -5%
CCN(CC)c1ccc(NC(=O)CN2C(=O)CC(C)(C)S(=O)(=O)c3ccccc32)c(C)c1 | -2% | 49% | 8.9µM* | -27% | -12%
CCN(CC(=O)Nc1ccc(C(=O)Nc2ccc(OC)cc2)cc1)Cc1nc2ccccc2c(=O)[nH]1 | -8% | 33% | 35µM* | 0% | -13%
CC(C)NC(=O)c1sc(=S)n2c1[nH]c(=O)c1ccc(C(=O)NCCc3ccc(Cl)cc3)cc12 | x | -21%[57 µM] | 45µM* | 35µM* | -24%
O=C1NN(c2ccc(Cl)c(Cl)c2)C(=O)/C1=C/c1ccc(-c2ccccc2C(=O)O)o1 | x | u | 40µM* | u | 40µM*
C[N+](C)(C)CCC(=O)c1cccc2ccccc12 | x | x | 0.5µM* | x | x
O=C(CCCCl)Nc1c2c(nn1-c1ccccc1)CSC2 | x | 31% | 2% | -7% | -17%[57.1 µM]
Nc1n[nH]c(N)c1N=Nc1ccccc1F | x | 6% | -8% | u | u
Cc1ccc(NC(=O)c2ccc(=O)n(Cc3ccccc3C)c2)c(C)c1 | x | 14%[57 µM] | 5%[59 µM] | -3% | 4%
N#C/C(=C/c1ccc(O)c(O)c1)C(=O)OC/C=C/c1ccccc1 | x | x | 1.6µM* | x | x
Cn1c(=O)c2[nH]c(SCCN3CCCCC3)nc2n(C)c1=S | x | 5%[57 µM] | x | -21% | x
CC1=C(O)C(=O)C(C2=C(O)C(=O)C(C)=C(O)C2=O)=C(O)C1=O | x | u | x | 0.71µM* | x
CCCCCn1c(C(C)NC(=O)c2ccccc2)nc2ccccc21 (centres undefined) | x | 22% | 7%[59 µM] | -11% | 5%
CN(C)/C=C/c1c([N+](=O)[O-])c2ccc(O)cc2n1-c1ccccc1 | -4% | -28% | x | u | 35µM*
CCCCCCc1ccc(C(=O)CCN(C)C)cc1 | x | x | x | 6% | x
Cn1c(-[n+]2c(-c3ccccc3)cc(-c3ccccc3)cc2-c2ccccc2)nc2cc([N+](=O)[O-])ccc21 | -14% | 17% | 1.8µM* | -10% | 40µM*
COc1ccc(NC(=S)NNC(=O)CNc2ccc(Cl)cc2)cc1 | 16% | -10% | 10µM* | -33% | u
